Source: paper PMC5540273 (PLoS ONE, 2017)

What was measured:
Conditions in all cases: concentration: 1 μM, replicates: in singlicate; n = 1
PRKCD = system: PRKCD
PRKCE = system: PRKCE
PRKCH = system: PRKCH
PRKCI = system: PRKCI
PRKCQ = system: PRKCQ
PRKD1 = system: PRKD1
PRKD2 = system: PRKD2
PRKD3 = system: PRKD3
PRKG1 = system: PRKG1
PRKG2 = system: PRKG2
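Also: KINOMEscan kinase panel screen.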

Cc1ccc(C)c(NC(=O)NCCNc2ccnc(Nc3ccc(F)cc3)n2)c1 [GSK1379878]
%Inh (PRKCD): 0%
%Inh (PRKCE): 0%
%Inh (PRKCH): 0%
%Inh (PRKCI): 0%
%Inh (PRKCQ): 0%
%Inh (PRKD1): 1%
%Inh (PRKD2): 0%
%Inh (PRKD3): 0%
%Inh (PRKG1): 0%
%Inh (PRKG2): 0%

COc1ccc(NC(=O)Nc2ccc(C)c(-c3ccc(C(=O)Nc4ccncc4)cc3)c2)cc1 [GSK1398475]
%Inh (PRKCD): 0%
%Inh (PRKCE): 3%
%Inh (PRKCH): 0%
%Inh (PRKCI): 0%
%Inh (PRKCQ): 0%
%Inh (PRKD1): 0%
%Inh (PRKD2): 11%
%Inh (PRKD3): 5%
%Inh (PRKG1): 0%
%Inh (PRKG2): 0%

NC(=O)c1sc(-n2cnc3ccccc32)cc1OCc1ccccc1F [GSK1024306]
%Inh (PRKCD): 0%
%Inh (PRKCE): 12%
%Inh (PRKCH): 17%
%Inh (PRKCI): 0%
%Inh (PRKCQ): 0%
%Inh (PRKD1): 0%
%Inh (PRKD2): 7%
%Inh (PRKD3): 0%
%Inh (PRKG1): 12%
%Inh (PRKG2): 0%

Fc1cccc(COc2ccc(Nc3ncnc4sc(-c5ccc[nH]5)cc34)cc2Cl)c1 [GW707818]
%Inh (PRKCD): 0%
%Inh (PRKCE): 14%
%Inh (PRKCH): 100%
%Inh (PRKCI): 9%
%Inh (PRKCQ): 0%
%Inh (PRKD1): 26%
%Inh (PRKD2): 54%
%Inh (PRKD3): 0%
%Inh (PRKG1): 0%
%Inh (PRKG2): 10%

Nc1nc(-c2ccccn2)c(-c2ccnc3ccccc23)s1 [GW548057]
%Inh (PRKCD): 0%
%Inh (PRKCE): 26%
%Inh (PRKCH): 9%
%Inh (PRKCI): 26%
%Inh (PRKCQ): 3%
%Inh (PRKD1): 36%
%Inh (PRKD2): 25%
%Inh (PRKD3): 15%
%Inh (PRKG1): 17%
%Inh (PRKG2): 9%

Fc1ccc(-c2ncn(CCCNCc3ccccc3)c2-c2ccncc2)cc1
%Inh (PRKCD): 0%
%Inh (PRKCE): 26%
%Inh (PRKCH): 0%
%Inh (PRKCI): 0%
%Inh (PRKCQ): 30%
%Inh (PRKD1): 20%
%Inh (PRKD2): 0%
%Inh (PRKD3): 27%
%Inh (PRKG1): 7%
%Inh (PRKG2): 0%

O=C(Nc1ccccc1F)NC1CCN(c2ccnc(Nc3ccc(F)cc3)n2)C1 (centres unmarked) [GSK1379722]
%Inh (PRKCD): 0%
%Inh (PRKCE): 13%
%Inh (PRKCH): 30%
%Inh (PRKCI): 10%
%Inh (PRKCQ): 23%
%Inh (PRKD1): 0%
%Inh (PRKD2): 0%
%Inh (PRKD3): 0%
%Inh (PRKG1): 0%
%Inh (PRKG2): 0%

CC(=O)Nc1n[nH]c2ncc(-c3ccccc3)cc12 [SB-548492]
%Inh (PRKCD): 7%
%Inh (PRKCE): 17%
%Inh (PRKCH): 10%
%Inh (PRKCI): 0%
%Inh (PRKCQ): 0%
%Inh (PRKD1): 0%
%Inh (PRKD2): 0%
%Inh (PRKD3): 0%
%Inh (PRKG1): 30%
%Inh (PRKG2): 20%

CCn1c(-c2ccncc2)nc2cnccc21 [SB-735216]
%Inh (PRKCD): 0%
%Inh (PRKCE): 37%
%Inh (PRKCH): 12%
%Inh (PRKCI): 46%
%Inh (PRKCQ): 8%
%Inh (PRKD1): 0%
%Inh (PRKD2): 4%
%Inh (PRKD3): 0%
%Inh (PRKG1): 2%
%Inh (PRKG2): 8%

C[C@H]1CC[C@@H](C(=O)Nc2ccccc2)CN1c1cc(-c2ccc3c(N)n[nH]c3c2)nc(N)n1 [GSK2283293]
%Inh (PRKCD): 0%
%Inh (PRKCE): 0%
%Inh (PRKCH): 24%
%Inh (PRKCI): 24%
%Inh (PRKCQ): 4%
%Inh (PRKD1): 0%
%Inh (PRKD2): 4%
%Inh (PRKD3): 0%
%Inh (PRKG1): 0%
%Inh (PRKG2): 4%

N#Cc1ccc(Oc2ccc(Nc3ncnc4cc[nH]c34)cc2Cl)cc1
%Inh (PRKCD): 0%
%Inh (PRKCE): 0%
%Inh (PRKCH): 22%
%Inh (PRKCI): 12%
%Inh (PRKCQ): 19%
%Inh (PRKD1): 0%
%Inh (PRKD2): 10%
%Inh (PRKD3): 0%
%Inh (PRKG1): 0%
%Inh (PRKG2): 30%

COC(=O)c1cccc(NC(=O)NCCNc2ccnc(Nc3ccc(F)cc3)n2)c1 [GSK1379883]
%Inh (PRKCD): 0%
%Inh (PRKCE): 6%
%Inh (PRKCH): 34%
%Inh (PRKCI): 24%
%Inh (PRKCQ): 0%
%Inh (PRKD1): 21%
%Inh (PRKD2): 35%
%Inh (PRKD3): 0%
%Inh (PRKG1): 7%
%Inh (PRKG2): 0%

Clc1cc(Nc2ncnc3cc[nH]c23)ccc1OCc1ccccn1
%Inh (PRKCD): 13%
%Inh (PRKCE): 8%
%Inh (PRKCH): 0%
%Inh (PRKCI): 9%
%Inh (PRKCQ): 34%
%Inh (PRKD1): 0%
%Inh (PRKD2): 3%
%Inh (PRKD3): 0%
%Inh (PRKG1): 10%
%Inh (PRKG2): 22%

COC(=O)c1c(-c2ccccc2)c2cc(Cl)ccc2c(=O)n1Cc1ccc(S(C)(=O)=O)cc1
%Inh (PRKCD): 0%
%Inh (PRKCE): 0%
%Inh (PRKCH): 0%
%Inh (PRKCI): 8%
%Inh (PRKCQ): 19%
%Inh (PRKD1): 33%
%Inh (PRKD2): 0%
%Inh (PRKD3): 0%
%Inh (PRKG1): 0%
%Inh (PRKG2): 12%

Cc1ccc(NC(=O)c2cccc(C#N)c2)cc1-c1ccc(C(=O)Nc2ccncc2)cc1 [GSK1398463]
%Inh (PRKCD): 7%
%Inh (PRKCE): 5%
%Inh (PRKCH): 27%
%Inh (PRKCI): 0%
%Inh (PRKCQ): 0%
%Inh (PRKD1): 0%
%Inh (PRKD2): 12%
%Inh (PRKD3): 31%
%Inh (PRKG1): 2%
%Inh (PRKG2): 0%

CN1CCC(n2cnc(-c3ccc(F)cc3)c2-c2ccnc(NC3CCNCC3)n2)CC1 [SB-229482]
%Inh (PRKCD): 1%
%Inh (PRKCE): 27%
%Inh (PRKCH): 0%
%Inh (PRKCI): 0%
%Inh (PRKCQ): 13%
%Inh (PRKD1): 0%
%Inh (PRKD2): 0%
%Inh (PRKD3): 0%
%Inh (PRKG1): 0%
%Inh (PRKG2): 17%

COc1cc2c(Nc3cccc(NC(=O)c4ccccc4)c3)ncnc2cc1OCCCN1CCOCC1 [GSK223810]
%Inh (PRKCD): 18%
%Inh (PRKCE): 13%
%Inh (PRKCH): 10%
%Inh (PRKCI): 8%
%Inh (PRKCQ): 22%
%Inh (PRKD1): 2%
%Inh (PRKD2): 4%
%Inh (PRKD3): 5%
%Inh (PRKG1): 8%
%Inh (PRKG2): 0%
